This passage reports z-score and composite z-score results from PubChem BioAssay.

A short description of assay [1]: resazurin metabolic signal in HepG2 cells – cell-based, resazurin fluorescence, 24 h, PK04 Diversity Set, profiling panel (AID 1172). Also: test concentration not given here. The note with it: HepG2 viability, higher = more signal.
Assay [2] is described as follows: budding yeast growth changes without added modifier – OD600, strain BY4716, 24 h, basal condition, primary screen (AID 1173). The note with it: S. cerevisiae BY4716 growth, OD600, 24 h; higher = more signal, called active from +8 up or from −8 down.
A short description of assay [3]: viability profiling in MM1S myeloma cells – cell-based, resazurin fluorescence, basal, 24 h, PK04 Diversity Set, profiling panel (AID 1174).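 Also: MM1S multiple myeloma cell line; test concentration not given here.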 The conditions noted are these: higher = more signal, called active from +8 up or from −8 down.
For assay [4], the target named is Dihydroorotate dehydrogenase (quinone), mitochondrial (Plasmodium falciparum (isolate 3D7)) (UniProt Q08210). Nature of the assay: inhibition of P. falciparum DHODH – biochemical, C-terminal His tag, absorbance 600 nm, primary screen (AID 1175).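 Also: recombinant parasite enzyme with a five histidine tag at its C terminus; test concentration not given here.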 The conditions noted are these: PfDHODH enzyme, DCIP absorbance 600 nm; higher = more signal, called active from +8 up or from −8 down.

A short description of assay [5]: inhibition of PAO1 biofilm formation – strain PAO1, LB-PBS medium, absorbance 600 nm, primary screen (AID 1176). Also: test concentration not given here. The note with it: P. aeruginosa PAO1 growth/biofilm, A600, 12 h; higher = more signal.
Assay [6] can be described thus: growth modulation of vineyard yeast isolate – strain RM11-1a, OD600, basal, 24 h, primary screen (AID 1177).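 Also: cultures grown under basal conditions with no added stressor; test concentration not given here.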 The note with it: S. cerevisiae RM11-1a growth, OD600, 24 h; higher = more signal, called active from +8 up or from −8 down.
The nature of assay [7]: growth of efflux-deficient E. coli DRC39 – strain DRC39, OD650, 24 h, E. coli filamentation inducers, primary screen (AID 1178).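 Also: growth measured as culture turbidity by optical density at 650 nm; test concentration not given here.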 The note with it: E. coli DRC39 acrAB, higher = more signal, called active from +8 up or from −8 down.
Assay [8] in a line: growth of efflux-deficient E. coli DRC39 – strain DRC39, OD650, 48 h, E. coli filamentation inducers, primary screen (AID 1179).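 Also: screen aims at cell division blockers that make cells filament.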 The conditions noted are these: E. coli DRC39 delta-acrAB growth, higher = more signal, called active from +8 up or from −8 down.
Assay [9] can be described thus: viability profiling in RPMI8226 myeloma cells – cell-based, resazurin fluorescence, basal, 24 h, PK04 Diversity Set, profiling panel (AID 1180).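 Also: RPMI8826 multiple myeloma cell line at 5000 cells per well; test concentration not given here.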 The conditions noted are these: higher = more signal.
The target of assay [10] is E3 ubiquitin-protein ligase XIAP (Homo sapiens) (UniProt P98170). Nature of the assay: small molecules binding XIAP protein – biophysical, small-molecule microarray, fluorescence 635 nm, primary screen (AID 1181).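 Also: score merges 667 nm emission and signal to noise over triplicate slides.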 The conditions noted are these: higher = more signal.

Calls of active or inactive are those of the source. Unless noted, no rule for the calls is given here.

Chain of E3 ubiquitin-protein ligase XIAP (Homo sapiens) (P98170 whole entry, looked up): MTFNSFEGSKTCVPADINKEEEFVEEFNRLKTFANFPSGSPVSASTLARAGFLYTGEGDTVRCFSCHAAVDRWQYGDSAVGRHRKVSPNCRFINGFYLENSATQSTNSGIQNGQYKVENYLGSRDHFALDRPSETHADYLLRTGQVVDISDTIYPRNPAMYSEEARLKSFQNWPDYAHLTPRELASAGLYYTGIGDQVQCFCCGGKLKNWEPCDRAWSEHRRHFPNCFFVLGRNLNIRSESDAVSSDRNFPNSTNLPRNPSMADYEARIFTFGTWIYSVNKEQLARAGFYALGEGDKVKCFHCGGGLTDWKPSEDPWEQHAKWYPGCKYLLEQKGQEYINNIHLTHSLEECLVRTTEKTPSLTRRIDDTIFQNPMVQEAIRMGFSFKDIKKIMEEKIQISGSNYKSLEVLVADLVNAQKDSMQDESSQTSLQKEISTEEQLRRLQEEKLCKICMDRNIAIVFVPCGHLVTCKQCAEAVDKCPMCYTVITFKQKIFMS
Chain of Dihydroorotate dehydrogenase (quinone), mitochondrial (Plasmodium falciparum (isolate 3D7)) (Q08210 whole entry, looked up): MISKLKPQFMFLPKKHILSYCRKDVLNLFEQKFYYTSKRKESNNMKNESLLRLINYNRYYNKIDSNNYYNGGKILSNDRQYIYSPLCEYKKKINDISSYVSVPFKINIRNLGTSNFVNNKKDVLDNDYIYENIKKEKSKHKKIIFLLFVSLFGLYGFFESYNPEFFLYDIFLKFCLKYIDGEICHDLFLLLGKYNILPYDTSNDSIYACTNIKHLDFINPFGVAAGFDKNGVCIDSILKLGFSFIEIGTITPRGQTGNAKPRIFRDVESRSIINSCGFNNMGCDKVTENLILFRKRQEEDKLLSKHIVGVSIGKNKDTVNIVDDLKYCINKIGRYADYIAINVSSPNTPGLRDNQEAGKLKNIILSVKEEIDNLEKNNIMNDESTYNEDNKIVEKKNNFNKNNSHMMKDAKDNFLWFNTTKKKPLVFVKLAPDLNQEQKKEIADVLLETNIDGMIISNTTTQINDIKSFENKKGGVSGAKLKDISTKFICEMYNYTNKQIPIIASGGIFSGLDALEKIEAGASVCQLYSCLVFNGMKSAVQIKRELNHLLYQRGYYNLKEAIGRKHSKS

On to `CCC1=NOC(CCC2CC(OC(=O)NCc3cccc4c3OCO4)CC3(CCCC(COC(=O)NCCc4ccc(Cl)cc4)O3)O2)C1` (stereo not given), for which the z-score is 0.22 in assay [1]; 0.519 (inactive) in assay [2]; -0.0555 (inactive) in assay [3]; 0.52 (inactive) in assay [5]; 0.0088 (inactive) in assay [6]; 0.137 (inactive) in assay [7]. The values for the z-score in assay [8] and in assay [9] were 0.377 (inactive) and 0.73, respectively. For the same molecule, the composite z-score is -0.362 (inactive) in assay [4] and -0.0476 in assay [10].

Regarding `O=C1[C@H]2[C@H]3[C@H](O)[C@H](O)CC(=NOCc4ccccc4)[C@H]3CC[C@H]2C(=O)N1C1CCCCC1`, the z-score in assay [1] is -0.483; in assay [2], -0.149 (inactive); in [3], -0.99 (inactive); in [5], 0.377 (inactive); in assay [6], -0.373 (inactive); in assay [7] it was -0.157 (inactive). Also, the z-score in [8] was -0.414 (inactive); in assay [9] it was -1.83. For the same molecule, the composite z-score was 0.0894 (inactive) in assay [4] and 0.237 in [10].

Consider `CO[C@@H](C1CCCCC1)[C@@H](C)[C@H](OCc1cccc(Br)c1)[C@@H](C)CO`, for which the z-score in [1] was 0.414; in assay [2], -2.13 (inactive); in [3] it was -0.885 (inactive); in assay [5] it was -0.127 (inactive); in [6], -0.0839 (inactive); in assay [7] it was -0.275 (inactive). Moreover, the z-score in assay [8] is -0.776 (inactive); in assay [9] it was -0.835. Further, the composite z-score in assay [4] is 0.0434 (inactive); in [10], -0.16.

As for `CC(C)=CCCC(C)=CCON=C1C[C@@H](O)[C@@H](O)[C@@H]2[C@@H]3C(=O)N(Cc4ccc5c(c4)OCO5)C(=O)[C@@H]3CC[C@H]12`, the z-score in assay [1] was 0.659; in [2], 0.522 (inactive); in assay [3] it was -0.503 (inactive); in assay [5], 0.437 (inactive); in assay [6], 1.01 (inactive); in assay [7], 0.454 (inactive). The z-score is 0.0551 (inactive) in [8] and -0.402 in assay [9]. Further, the figures for the composite z-score in [4] and in assay [10] were -0.108 (inactive) and -0.144, respectively.

With `O=C1[C@H]2[C@H]3[C@H](O)[C@H](O)CC(=NO[C@@H]4O[C@H](CO)[C@@H](O)[C@H](O)[C@H]4O)[C@@H]3CC[C@H]2C(=O)N1C1CCCCC1`, the z-score in [1] was -0.841; in assay [2], 0.431 (inactive); in [3], -2.35 (inactive); in [5] it was 0.553 (inactive); in assay [6], 0.237 (inactive); in [7], -0.0163 (inactive). Also, the z-score in assay [8] is 0.27 (inactive); in assay [9] it was -0.917. The figures for the composite z-score in assay [4] and in assay [10] were -0.201 (inactive) and -0.132, respectively.

Consider `CO[C@H]1COC(=O)CCC[C@H](C)[C@H](OC)COC(=O)CC=C[C@@H]1C`, for which the z-score in [1] was 0.631; in assay [2], -2.21 (inactive); in assay [3], 0.364 (inactive); in [5] it was -0.692 (inactive); in [6], -1.93 (inactive); in assay [7], 0.115 (inactive). The z-score was 0.757 (inactive) in [8] and 0.541 in assay [9]. In addition, the figures for the composite z-score in assay [4] and in assay [10] were -1.04 (inactive) and 0.0593, respectively.

For the molecule `CCOC(=O)CCN1C(=O)[C@H]2[C@H]3[C@H](O)[C@H](O)CC(=NNC(=O)OCc4ccccc4)[C@H]3CC[C@H]2C1=O`, the z-score in assay [1] is -0.0842; in [2], -0.712 (inactive); in assay [3] it was -0.364 (inactive); in assay [5], 1.1 (inactive); in [6], -1.26 (inactive); in [7], -0.213 (inactive). The z-score in assay [8] was -0.354 (inactive); in assay [9], 0.0536. The composite z-score in assay [4] was -0.192 (inactive); in assay [10] it was -0.163.

As to `CCc1cc2c(nc1CC)CCN(CCC(C)=NOC[C@@H](C)[C@H](OCc1ccccc1)C(C)C)C2`, the z-score in [1] was -0.0541; in [2] it was -0.258 (inactive); in assay [3], 0.0348 (inactive); in [5], -0.537 (inactive); in assay [6], -2.21 (inactive); in assay [7] it was -0.231 (inactive). Also, the values for the z-score in [8] and in assay [9] were -0.313 (inactive) and -0.261, respectively. Further, the composite z-score in [4] was -1.67 (inactive); in assay [10], -0.11.

`C#CCCCON=C1C[C@@H](O)[C@@H](O)[C@@H]2[C@@H]3C(=O)N(C[C@@H]4CCCO4)C(=O)[C@@H]3CC[C@@H]12`: the z-score in assay [1] is 0.475; in assay [2], 0.43 (inactive); in assay [3], 0.0893 (inactive); in assay [5], 0.14 (inactive); in [6], -0.399 (inactive); in [7], 0.534 (inactive). The results for the z-score in assay [8] and in [9] were 0.802 (inactive) and 0.199, respectively. Further, the composite z-score is -0.85 (inactive) in [4] and -0.0303 in assay [10].

For `COC(=O)[C@H](C)NC(=O)CCC1CC(OC(=O)NCc2cccc3ccccc23)CC2(CCCC(COC(=O)NCCC(C)C)O2)O1` (stereo not given in full), the z-score in assay [1] was 0.817; in assay [2] it was -0.274 (inactive); in [3] it was 0.505 (inactive); in assay [5] it was -0.0691 (inactive); in [6] it was -0.186 (inactive); in assay [7], 0.443 (inactive). For the same molecule, the z-score in [8] is 0.594 (inactive); in assay [9] it was 0.452. In addition, the composite z-score is -1.24 (inactive) in [4] and -0.191 in [10].

Regarding `CC(CCN1CCCc2nc(C)c(C)cc21)=NO[C@H](C)c1cn([C@@H]2COC[C@H]2O)nn1`, the z-score in [1] was -0.537; in [2], 0.593 (inactive); in [3], -0.144 (inactive); in assay [5] it was -0.525 (inactive); in [6], 0.836 (inactive); in [7], 0.973 (inactive). Also, the z-score was 0.741 (inactive) in [8] and -1.6 in [9]. Moreover, the composite z-score is -0.0105 (inactive) in [4] and 0.0264 in [10].

`CC(C)=NOC[C@@H](O)[C@H]1O[C@@H]2OC(C)(C)O[C@@H]2[C@H]1O`: the z-score in [1] is -0.831; in [2] it was -0.0545 (inactive); in assay [3], -0.369 (inactive); in assay [5], -0.443 (inactive); in assay [6] it was 0.0762 (inactive); in assay [7], 0.757 (inactive). In addition, the results for the z-score in assay [8] and in [9] were 0.704 (inactive) and -0.686, respectively. For the same molecule, the composite z-score in [4] is 0.759 (inactive); in [10], -0.389.

For `CCCNC(=O)OC[C@H]1O[C@H](CCON=C2c3cc(OC)ccc3O[C@H](c3cccc(OC)c3)[C@H]2O)C=C[C@@H]1Oc1ccc(OC)cc1`, the z-score in [1] is -0.286; in assay [2] it was 0.668 (inactive); in assay [3], -0.801 (inactive); in assay [5] it was 0.724 (inactive); in assay [6] it was 0.391 (inactive); in assay [7], 0.885 (inactive). In addition, the z-score was -0.034 (inactive) in [8] and -0.384 in assay [9]. For the same molecule, the composite z-score in assay [4] is 0.159 (inactive); in [10], 0.02.
